The panel holds about 83,000 compounds, 20% with a hit somewhere; the sample as a whole holds those more often.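 Note: values are percent growth. 100 is the growth of untreated cells, values between 100 and 0 indicate rising inhibition; between -100 and 0 indicates cell death.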 Values without a mark were called inactive. Active and inactive are the calls of the source. The calls were made as follows: active = growth percent below 10; inactive = the rest.
The molecules below were run on PC-3 prostate (assay: NCI-60 one-dose screen, 48 h (100 = growth as untreated, 0 = no growth, -100 = all killed)). Conditions: 10 µM unless noted.

| SMILES | growth |
| --- | --- |
| CC(=O)N/C(=C1/OC(C(O)C(O)C(O)CO)CN1C)[P+](c1ccccc1)(c1ccccc1)c1ccccc1 (stereo not drawn) | 98.2% |
| COc1ccc(/C=C/C(=O)c2ccc(Nc3nc(Nc4ccc(F)cc4)nc(Nc4ccc(Cl)cc4)n3)cc2)cc1 | 81.4% |
| COc1ccc(C2=NN(C(=O)c3cc(OC)c(OC)c(OC)c3)C(c3ccc(N(C)C)cc3)C2)cc1 (stereo not drawn) | 20.6% |
| O=C1NC(=C(Cl)Cl)/C(=N/S(=O)(=O)NCCc2c[nH]c3ccccc23)N1 | 83.5% |
| COc1ccc(C/C(C)=C(\c2ccc(O)cc2)c2ccc(OCCN3CCCC3)cc2)cc1 | 96.8% |
| CCOC(=O)NN1CC(O)=C(c2nc(-c3ccc(Br)cc3)cs2)C1=N | 85.2% |
| COC(=O)/C(CCC=C(C)C)=C1\[C@@H](OC(C)=O)C[C@@]2(C)[C@H]1CC(=O)[C@H]1[C@@]3(C)CCC(N4CCCC4)[C@@H](C)[C@@H]3CC[C@@]12C (stereo partly drawn) | 89.1% |
| Nc1c(C(=O)Nc2ccccn2)sc2nc3c(cc12)C(O)CCC3 (stereo not drawn) | 16.3% |
| COc1ccc2nc3cc(Cl)ccc3c(NCCN)c2c1 | 6.63% (active) |
| Cc1cc2nc3c4ccccc4n(CCN(C)C)c3nc2cc1C | 12.9% |
| Cc1ccc(C)n1/C=C/n1c(C)ccc1C | 62.8% |
| Cc1c2ccccc2nc2c1ccc1cccnc12 | 65.1% |
| CN1CCN(Cc2ccc(NC(=O)c3cncc(C#Cc4cncc5ncccc45)c3)cc2C(F)(F)F)CC1 | 23% |

From PubChem BioAssay (NCI)
